Pf Dd2 growth: qHTS Primary assay for Inhibitors of Plasmodium falciparum Dd2 growth in vitro; Potency, µM (series often up to 28.9 µM), for inactives: at the top dose activity, negative = inhibition, usual class: inhibitors; AID 1347417, 2020; P. falciparum Dd2 growth, SYBR Green, 72 h; 4.3% of 120,000 active; active = well fitted inhibition curve with a large enough effect;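 note: plate controls were DMSO vehicle for no effect and reference drug for full effect; nearly all actives have a fitted effect of over 65% in size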
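Readout: SYBR Green fluorescence, 485 nm excitation, 535 nm emission, after ~16 h lysis at 37C. Before that, Dd2-infected red cells (2.5% hematocrit) grew 72 h with compound, 29 uM top final concentration.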
Active calls of the source: *; i = inactive; ! = repeats disagree; [ ] = another dose, or the depositor's remark. This is one part of a sample in which hits are shown more often than they occur. Potency is the fitted concentration of half-maximal effect.

SMILES | Pf Dd2 growth
Cc1cc(=O)n(CC(=O)Nc2ccc(Cl)cc2)c(N2CCC(C)CC2)n1 | 11µM*
O=C(c1ccc(OC2CCN(C(=O)c3ccc(F)cc3)CC2)nc1)N1CCOCC1 | 10%
CCS[C@H]1CCN2C(=O)c3cc(-c4ccccc4)ccc3NC(=O)[C@H]12 | 11µM*
COc1ccccc1NC(=O)c1cc2c(N3CCSCC3)nc(C)cn2n1 | -2%
CCO[C@H]1CN(C(=O)c2ccc(NS(=O)(=O)CC)cc2)C[C@@H]1O | 10%
COc1cccc(CSc2nc3cc(C(=O)NC4CCCC4)ccc3c(=O)n2Cc2ccccc2)c1 | 3%
CC(=O)N1CCc2c(sc(NC(=O)CSc3ccccc3)c2-c2nc3ccccc3s2)C1 | 2µM*
COC(=O)CNC(=O)N1CCC2(CC1)CC(N(Cc1ccc(F)cc1)C1CC1)CCO2 (centres undefined) | -2%
Cc1ccc(S(=O)(=O)Cc2ccc(C(=O)N3CCN(c4cccc(C)c4C)CC3)o2)cc1 | -10%
CCOC(=O)N1CCC(NC(=O)c2cnn(-c3ccc(OC)cc3)c2C2CCN(C(=O)OC(C)(C)C)CC2)CC1 | 8.9µM*
COc1ccc(NC(=O)N2CC(C(=O)N(C)C)C3(CCOCC3)C2)c(OC)c1 (centres undefined) | 8%
Cc1cc(=O)n(CC(=O)Nc2ccc(C)c(Cl)c2)c(N2CCC(C)CC2)n1 | -22%
O=C(c1ccccn1)N1CCC(n2cc(-c3nc(-c4ccccc4)no3)nn2)CC1 | i
Cc1ccc(CN2CCC(N3CC(OCC4CC4)C34CCOCC4)CC2)s1 (centres undefined) | 10µM*
FC(F)(F)c1ccc(N2C3CCC2CN(Cc2cccc(-c4cccnc4)c2)C3)cc1 | 11µM*
Cc1cccc(-c2[nH]ncc2CN)c1 | -12%
CC(C)C[C@H](NC(=O)Cn1nc2c(cc1=O)CCCCC2)C(=O)O | -8%
COc1ccc(C2Cn3nnc(-c4nc(-c5ccncc5)no4)c3CO2)cc1 (centres undefined) | i
O=C(c1ccccc1)N1CCC(Oc2nccnc2N2CCOCC2)C1 (centres undefined) | -1%
CC(C)Oc1ccccc1CN1CCC([C@@H]2CNC[C@H]2CO)CC1 | -1%
O=C1NCc2ccccc2CC12CCCCN2Cc1cccc(O)c1 (centres undefined) | -20%
Cc1ccc(CSC2=Nc3ccccc3C3=NC(CC(=O)NCc4cccs4)C(=O)N23)cc1 (centres undefined) | 3.2µM*
COC(=O)[C@@H]1Cc2c([nH]c3ccccc23)[C@H]2C[C@@H](NC[C@H]3CCCO3)C[C@@H](c3ccccc3F)N21 | -9%
Cc1ccc(CN2C(=O)COC[C@H]2C(=O)NC2CC2)cc1 | 11%
CN1C(=O)CC[C@]2(C(=O)NCc3ccccc3Cl)CCCC[C@@H]12 | 1%
SMILES | Pf Dd2 growth
O=C(Cn1nc2n(c1=O)CCCC2)N1CCN(c2ccccc2F)CC1 | -17%
COC(=O)[C@H](NC(=O)[C@@H]1C[C@H](NC(=O)Nc2ccc(OC)cc2)CN1C(=O)c1cccn1C)C(C)C | -9%
Cn1nc(C2CCCN(C(=O)Cc3cccc(F)c3)C2)n(-c2ccccc2)c1=O (centres undefined) | i
CC(=O)c1sccc1-c1cc(NCc2ccccn2)nc2[nH]ccc12 | -28%
COc1cccc(NC(=O)CSc2nc(-c3ccccc3)nc3c2Cc2cc(Cl)ccc2O3)c1 | 25%
O=C(CC1=CCCCC1)N1C[C@@H](CO)[C@H](c2ccccn2)C1 | 0%
COc1ccc(CCC(=O)N2CCC(Cc3nc(C4CC4)n[nH]3)CC2)cc1 | i
Cc1noc(C)c1-c1ccc(S(=O)(=O)N[C@@H]2[C@@H](N)[C@H]3CCO[C@H]32)s1 | i
CCn1ccc(C(=O)N2CCC(F)(c3nc(-c4ccncc4)no3)CC2)n1 | -8%
CCCNC(=O)C1COC2(CCN(C(=O)C3CCC3)CC2)N1C(=O)c1ccc(OC)cc1 (centres undefined) | -16%
O=C1CCN(Cc2cccc(F)c2)CCCCCCN1 | -19%
CC(C)Oc1ccc2c(NC(=O)CCn3cncn3)nn(Cc3ccccc3)c2c1 | -16%
O=C1[C@@H]2C[C@@H](CN2C2COC2)Oc2ccccc2N1Cc1ccc(OC(F)(F)F)cc1 | i
Cc1cc(C(=O)N2CCCC3(CNS(=O)(=O)c4cccnc4O3)C2)no1 (centres undefined) | 13%
CC[C@H]1CN(S(=O)(=O)c2ccccc2)CC[C@H]1CC(=O)NCCN1CCOCC1 | i
O=C(Cc1cccc(Cl)c1)N1CCCC(c2nn(-c3cccc(Cl)c3)c(=O)[nH]2)C1 (centres undefined) | 10µM*
Cc1ccc(NC(=O)O[C@@H]2CC[C@]3(C)C(CC[C@@H](O)[C@H]3CC(=O)N3CCC[C@H]3CO)[C@]2(C)CO)cc1 (some centres undefined) | i
COCCc1noc([C@@H]2CC(F)(F)CN2C(=O)c2cc(C)on2)n1 | 34%
CCN(CC)Cc1nc(C2(O)CCN(Cc3ccccc3)CC2)cs1 | -16%[44.1 µM]

Screens: PubChem BioAssay, National Center for Advancing Translational Sciences (NCATS)
